This passage reports CPE inhibition results from PubChem BioAssay AID651640 (Broad Institute, 2012).

Each structure is given as a SMILES string. Several values for one entry are separate records, joined by “and”; a condition that tells them apart may be missing. Identical values can stand only once. Hit rate of the full screen: of about 350,000 compounds, about 6,000 (1.7%) were called active. Another 5% or so got no clear call; they are omitted. This is one part of a sample in which actives are shown more often than they occur. No stated cut-off is given here; in the data, active means CPE inhibition above about 20% (passing the limit was not always enough); inconclusive means no clear call, values can overlap the other calls; tested in BHK-21 cells. The source holds several records for some structures; these can differ, active in one and inactive in another.

The nature of the assay: protection of cells from dengue 2 killing – plate reader, single concentration, primary screen (AID 651640).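 Further: 0% = median of neutral control wells and 100% = median of positive control wells.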 As to conditions: DENV2-infected cells, cytopathic effect rescue, at 9.99 µM, stronger effect = higher value. In general terms: Cytopathic effects are the visible damage that an infection or toxin causes in cultured cells.
Regarding `CCCNC(=O)N1[C@H](CO)[C@@H]2c3ccccc3N(C(=O)C3CCOCC3)C[C@@H]21`, the CPE inhibition is 9.68% (inactive).

Turning to `COCC#Cc1cnc2c(c1)C(=O)N([C@@H](C)CO)C[C@@H](C)[C@H](CN(C)C(=O)C1CCOCC1)O2`, the CPE inhibition was 4.93% (inactive).

Take `CO[C@@H]1CN(C)C(=O)c2cc(NC(C)=O)ccc2OC[C@H](C)N(C(=O)Cc2ccccn2)C[C@@H]1C`: the CPE inhibition is -0.178% (inactive).

`COC(=O)[C@@]1(CCS(=O)(=O)c2ccccc2)N=C(c2ccc(OCCCO)cc2)O[C@H]1c1ccccc1N=[N+]=[N-]`: the CPE inhibition is -1.34% (inactive).

Regarding `C[C@H]1CN([C@@H](C)CO)C(=O)Cc2cc(NC(=O)CCCCCC(=O)Nc3ccccc3N)ccc2O[C@@H]1CN(C)Cc1ccncc1`, the CPE inhibition is -3.1% (inactive).

For `C[C@H]1CCCCO[C@@H](CN(C)Cc2ccc3c(c2)OCO3)[C@@H](C)CN([C@@H](C)CO)C(=O)c2cc(NC(=O)Nc3ccc(F)cc3)ccc2O1`, the CPE inhibition was 23% (active).

For the compound `C[C@H](CO)N1C[C@H](C)[C@H](CN(C)Cc2ccncc2)Oc2ncc(C#Cc3cccc(F)c3)cc2C1=O`, the CPE inhibition is 13.5% (inactive).

For the compound `CCC(=O)N1[C@@H](CO)[C@@H](c2ccccc2)C12CN(C(=O)c1cnccn1)C2`, the CPE inhibition was 21.9% (active).

As for `CCNC(=O)[C@H]1[C@H](CO)[C@H]2Cn3c(cccc3=O)[C@H]2N1C(=O)C1CCCC1`, the CPE inhibition was 3.43% (inactive).

On to `Cc1cc(C(=O)CCC(=O)NNC(=O)c2ccccc2O)c(C)s1`, for which the CPE inhibition was -2.6% (inactive).

With `C[C@@H]1CN([C@H](C)CO)C(=O)c2cc(C3=CCCC3)cnc2O[C@H]1CN(C)C`, the CPE inhibition was 0.588% (inactive).

With `CC(C)(C)[S@](=O)N1Cc2cc(C(=O)N3CCCCC3)nc(-c3cccc(-c4ccccc4F)c3)c2[C@@H]1CCO`, the CPE inhibition is 1.74% (inactive).

Turning to `CO[C@@H]1CN(C)C(=O)c2cc(NC(=O)C3CC3)ccc2OC[C@H](C)N(C(=O)CN2CCOCC2)C[C@@H]1C`, the CPE inhibition was -10.9% (inactive) and -2.35% (inactive).

On to `Cc1ccc2nc(-c3ccc(CN4CCC(n5cc(-c6ccccc6)[nH]c5=O)CC4)cc3)c(-c3ccccc3)nc2c1`, for which the CPE inhibition is -12.7% (inactive).

With `C[C@@H]1CN([C@H](C)CO)S(=O)(=O)c2ccc(C#C[C@@H](C)O)cc2O[C@H]1CN(C)C(=O)CC1CC1`, the CPE inhibition is -1.93% (inactive).

As for `Cc1noc(C)c1S(=O)(=O)Nc1ccc2c(c1)C(=O)N([C@@H](C)CO)C[C@H](C)[C@H](CN(C)CC1CCCCC1)OCCCC[C@H](C)O2`, the CPE inhibition is -11.5% (inactive).

For the compound `O=C(NC(=S)Nc1ccc(Br)cc1F)C1CCCCC1`, the CPE inhibition was -4% (inactive).

With `CCOC(=O)NNc1cc(C(F)(F)F)ccn1`, the CPE inhibition is -1.25% (inactive).

Regarding `C[C@H](CO)N1C[C@H](C)[C@H](CN(C)Cc2ccncc2)Oc2ccc(NC(=O)Nc3ccc(F)cc3)cc2C1=O`, the CPE inhibition is -10.5% (inactive).

Take `CCOc1ccccc1Nc1ccc2nonc2c1[N+](=O)[O-]`: the CPE inhibition was 22.7% (active).

`C[C@H](CO)N1C[C@H](C)[C@@H](CN(C)Cc2ccncc2)Oc2ccc(NC(=O)Nc3ccccc3)cc2C1=O`: the CPE inhibition was 7.94% (inactive).

In the case of `C[C@@H]1CCCCO[C@@H](CN(C)C(=O)Nc2ccc(F)cc2)[C@H](C)CN([C@@H](C)CO)C(=O)c2cc(NS(C)(=O)=O)ccc2O1`, the CPE inhibition is -6.59% (inactive).

Turning to `COc1ccc(/C=C/C(=O)c2ccc(OC)cc2O)cc1`, the CPE inhibition is 64.1% (active).

With `COc1ccc2c3c([nH]c2c1)[C@@H](CO)N(C(=O)C1CC1)CC31CCN(Cc2nccs2)CC1`, the CPE inhibition was 25.2% (active).

Consider `CC(C)CC#Cc1ccc([C@H]2[C@H]3CN(C(=O)c4cnccn4)CC(=O)N3[C@H]2CO)cc1`, for which the CPE inhibition is 6.05% (inactive).

`COc1ccc(-c2csc3ncnc(N4CCN(S(=O)(=O)c5cccc(F)c5)CC4)c23)cc1`: the CPE inhibition is 5.97% (inactive).

For `Cc1ccc2cc(C)c(N3CCN(c4ccc(F)cc4)CC3)nc2c1`, the CPE inhibition was -3.88% (inactive).

On to `COCC#Cc1ccc([C@@H]2[C@@H](CO)N3C(=O)CN(C(=O)C4CCCC4)C[C@@H]23)cc1`, for which the CPE inhibition is -7.7% (inactive).

`CCOC(=O)[C@]12CCCC=C1N(Cc1ccc(Cl)cc1Cl)C(=O)[C@H](CC(=O)N1CCCCC1)C2`: the CPE inhibition is 4.66% (inactive).

As to `C=CC[C@]1(C(=O)NCC(O)CO)N=C(c2ccc(OCCCO)cc2)O[C@H]1c1ccccc1` (stereo partly specified), the CPE inhibition is 1.79% (inactive).

Consider `COc1cccc(-c2ccc3n(c2=O)C[C@@H]2[C@@H](CO)[C@H](C(=O)NC4CCC4)[C@H]3N2C)c1`, for which the CPE inhibition was -5.73% (inactive).

Consider `CC(C)NC(=O)N(C)C[C@H]1Oc2ccc(N(C)C)cc2C(=O)N([C@@H](C)CO)C[C@H]1C`, for which the CPE inhibition is -2.75% (inactive).

Consider `CCNC(=O)Nc1ccc2c(c1)C(=O)N(C)[C@@H]1CC[C@@H](CC(=O)NCCOC)O[C@@H]1CO2`, for which the CPE inhibition is -6.67% (inactive).

Take `Cc1noc(C)c1NC(=O)Nc1ccc2c(c1)C(=O)N([C@H](C)CO)C[C@H](C)[C@@H](CN(C)S(=O)(=O)c1cn(C)cn1)O2`: the CPE inhibition was 8.16% (inactive) and 22.2% (active).

With `C[C@@H]1CN([C@@H](C)CO)C(=O)c2cccc(NC(=O)CCCCCC(=O)Nc3ccccc3N)c2O[C@H]1CN(C)C(=O)Nc1ccccc1`, the CPE inhibition is 4.08% (inactive).

On to `O=C(CSc1nc2ccccc2c(=O)n1-c1ccccc1F)N1CCOCC1`, for which the CPE inhibition is 3.85% (inactive).

Take `COc1ccc2c3c([nH]c2c1)[C@@H](CO)N(Cc1nccs1)CC31CCN(C(=O)C2CCCC2)CC1`: the CPE inhibition is -11.8% (inactive).

With `COc1ccc(CN(C)C[C@H]2Oc3ccc(NC(=O)CCN4CCOCC4)cc3C(=O)N([C@@H](C)CO)C[C@H]2C)cc1`, the CPE inhibition is 8.91% (inactive).

`O=C(Cc1ccccn1)N1CC(=O)N2[C@H](C1)[C@@H](c1ccc(-c3ccccc3)cc1)[C@@H]2CO`: the CPE inhibition was 4.12% (inactive).

In the case of `CCOC(=O)C1=C(C)N(C[C@@H]2CC[C@@H](Cc3ccc(-c4ccccc4)cc3)O2)C(=O)NC1c1ccc([N+](=O)[O-])cc1` (stereo partly specified), the CPE inhibition is 49.3% (active).

Take `CCOC(=O)N1CCN(Cc2nc3cc(NC(=O)CC)ccc3n2CC)CC1`: the CPE inhibition was 38.6% (active).

As to `Cc1noc(C)c1NC(=O)N(C)C[C@@H]1Oc2ccc(NC(=O)Nc3ccc4c(c3)OCO4)cc2CC(=O)N([C@H](C)CO)C[C@H]1C`, the CPE inhibition is 9.34% (inactive).

Take `COc1cccc(S(=O)(=O)N(C)C[C@@H]2Oc3ncc(-c4cccc(C(=O)N(C)C)c4)cc3C(=O)N([C@H](C)CO)C[C@@H]2C)c1`: the CPE inhibition is 9.65% (inactive).

For the compound `C[C@@H]1CN([C@H](C)CO)C(=O)c2cc(NC(=O)Nc3ccc4c(c3)OCO4)ccc2O[C@@H](C)CCCCO[C@@H]1CN(C)Cc1ccc2c(c1)OCO2`, the CPE inhibition was -24.7% (inactive).

On to `CCOC(=O)[C@H]1[C@H]2COc3ccccc3[C@@H]2N2C(=O)CN(Cc3ccccc3)C(=O)[C@@]12C`, for which the CPE inhibition is 95% (active).

With `CCOC(=O)c1cccc(NC(=O)CN2C(=O)C3CC=CCC3C2=O)c1` (stereo unspecified), the CPE inhibition was 76% (active).
